# Assay outcomes from PubChem.
# Most compounds without a hit are left out; they make up all but 0.51% or so of the library.
# FMDV Renilla: FMDV antiviral activity by Renilla signal. Potency, µM (doses to about 57.5 µM), for inactives: top-dose activity change, negative = inhibition, actives largely listed as inhibitors. hit rate 0.32% among 120,000. AID 1745857. FMDV replicon cells, Renilla luciferase signal; further: nearly all actives have a fitted effect of over 55% in size
# FMDV FLuc: antivirals against foot and mouth disease virus; hit rate 0.23% among 120,000; AID 1745856; Potency, µM (doses to about 57.5 µM), without a hit: top-dose activity change, negative = inhibition, usual class: inhibitors; FMDV antiviral cell assay, firefly luciferase signal; further: nearly all actives have a fitted effect of over 60% in size
# * = called active by the depositor; ? = inconclusive; ! = not confirmed by another sample; [ ] = remark or other dose. The call rests on the fitted dose curve. On the % scale 0 is the no-effect control and ±100 the full control effect; potency means the concentration at half of the fitted maximal effect.
SMILES,FMDV Renilla,FMDV FLuc
Cc1cccc(NC(=O)c2sc3nc4c(cc3c2N)CN(Cc2ccccc2)CC4)c1,-6%,97%
Cc1cccc(-c2nc3cc(NC(=O)c4cccs4)ccc3o2)c1,9%,139%
COc1nc(C(=O)NCC(C)N(C)C)cc2ccccc12 (stereo unspecified),-15%,-14%
CCOC(=O)c1ccc(NCc2ccnc(N3CCOCC3)c2)nc1,28µM*,?
CCOc1ccc2nc(SCC(=O)N3CCN(S(=O)(=O)c4ccccc4)C3C(C)C)[nH]c2c1 (stereo unspecified),?,25µM*
O=C(Nc1ccc(C23CC4CC(CC(c5ccccc5)(C4)C2)C3)cc1)c1ccc(-c2ccccc2)cc1,15%,0%
COc1ccc(C(=O)/C=C/c2ccccc2OCC#N)c2ccccc12,25µM*,?
Cc1cc(S(=O)(=O)N2CCN(C)CC2)c(C)cc1Cl,-1%,3%
CCCCOC(=O)c1ccc(NC(=O)c2ccc3c(c2)CCN3S(=O)(=O)c2ccccc2)cc1,-11%,-39%
CCN(CC)c1ccc(NC(=O)c2sc3nc4c(cc3c2N)CN(C)CC4)cc1,4%,23%
CN(CC(=O)NC(=O)NC1CCCC1)Cc1ccc(C(=O)NCC(F)(F)F)cc1,17%,9%
CCn1c2ccccc2c2cc(CNCC3CCNCC3)ccc21,28µM*,?
CCN1CCN(c2nc3ccccc3nc2NS(=O)(=O)c2ccccc2)CC1,-3%,-3%
COc1ccccc1N1CCN(C(=O)C2CCCN(S(=O)(=O)c3ccc4c(c3)CCCN4C(C)=O)C2)CC1 (stereo unspecified),25µM*,?
CCOCN(C(=O)Cn1c(C)nc2ccccc21)c1c(C)cccc1CC,-5%,-5%
O=C(c1nn(Cc2ccccc2)c(=O)c2ccccc12)N1CCN(c2ccc([N+](=O)[O-])cc2)CC1,16%,-4%
O=C(Nc1ccc(C(F)(F)F)cc1)C1CCN(c2nc3ccccc3o2)CC1,?,-24%
CCOCCCNc1ncnc2onc(C)c12,-5%,-6%
O=C(Nc1cccc(F)c1)c1ncoc1-c1cccc(Cl)c1,-10%,-5%
COc1ccc(CCNc2nccn(-c3ccc(C)c(C)c3)c2=O)cc1OC,7.9µM*,?
COC(=O)c1ccc(COc2ccc3c(-c4ccc(F)cc4)noc3c2)cc1,16%,16%
COc1ccc(Nc2cc(C)nc(NCc3ccccc3)n2)cc1,-24%,0%
CC(C)CNc1nc(-c2ccc(S(=O)(=O)N3CCCC3)cc2)cs1,22µM*,?
CCOC(=O)c1cccc(Nc2nc3ccccc3nc2NS(=O)(=O)c2ccccc2)c1,-2%,3%
COc1ccccc1-c1nn2c(CN3CCCCC3)nnc2s1,23%,11%
SMILES,FMDV Renilla,FMDV FLuc
COc1cc(C(=O)N2CCC(c3nc4ccccc4s3)CC2)cc(OC)c1OC,-28%,?
Cc1cc(C)cc(-n2ccnc2SCC(=O)Nc2ccccc2F)c1,20µM*,?
CC(=O)Nc1ccc(NC(=O)C(C)OC(=O)c2ccc3c(c2)NC(=O)CS3)cc1 (stereo unspecified),-10%[1.06 µM],3%
Cc1cc(C(=O)Nc2c(C)nn(Cc3ccc(F)cc3)c2C)no1,4%,1%
CCC1CN(C(=O)N2CCC(C(=O)Nc3cc(C)ccc3C)CC2)c2ccccc2O1 (stereo unspecified),19%,0%
O=C1CCC(C(=O)OCc2ccc(F)cc2)=NN1,-1%,-5%
Cc1ccc(NC(=O)CN2C(=O)C3(SCC(=O)N3c3cccc(Cl)c3)c3ccccc32)cc1C (stereo unspecified),13µM*,?
CCC1CN(C(=O)N2CCC(C(=O)N3CCN(c4cccc(C)c4C)CC3)CC2)c2ccccc2O1 (stereo unspecified),28µM*,?
COc1ccc(CCNc2oc(COc3cccc(C)c3)nc2C#N)cc1OC,-14%,-9%
Cn1cc(S(=O)(=O)c2ccc(F)cc2)c(=O)c2ccccc21,24%,-5%
O=C(COc1ccccc1)Nc1ccc(S(=O)(=O)N(Cc2ccccc2)c2ccccc2)cc1,-5%,-10%
Cc1c(C)c2ccc(OCC(=O)C(C)(C)C)c(C)c2oc1=O,30%,117%
CCN1CCN(C(=O)c2cn(Cc3ccccc3)nc2-c2ccc(C)c(C)c2)CC1,37%,5%
c1ccc(CNc2nc(Nc3ccccc3)nc3ccccc23)cc1,13µM*,?
CCCCN=C(N)N=C(N)N,-1%,-8%[11.5 µM]
CCCCCCCc1ccc(-c2ccc(OC(F)(F)F)cc2)nc1,-11%[1.06 µM],-5%
N#Cc1c(NC(=O)c2ccnn2C(F)F)sc2c1CCC2,3.2µM*,?
Cc1cccc(NC(=O)CSc2ncc(CO)n2CC(=O)NC2CC2)c1C,-1%,0%
N#Cc1ccc(NCCNC(=O)Nc2ccccc2)nc1,-41%,0%
COc1ccc(-c2nc3cc(NC(=O)c4ccccc4OC)ccc3o2)cc1,-9%,26%
COc1ccccc1N1CCN(Cc2cc(=O)oc3ccc(Cl)cc23)CC1,-13%,0%
Cc1onc(-c2ccccc2Cl)c1C(=O)Oc1ccccc1F,37%,-19%
CNc1nc2c(c(=O)n(C)c(=O)n2C)n1CC(O)COc1ccc(C)cc1 (stereo unspecified),11µM*,?
CC(=O)OC1CC2(O)[C@@H]3CCC4CC(OC5CC(O)C(OC6CC(O)C(OC7CC(O)C(O)C(C)O7)C(C)O6)C(C)O5)CCC4(C)[C@H]3CCC2(C)C1C1=CC(=O)OC1 (stereo partly specified),?,0.63µM*
CCN1CCC(NC(=O)CC23CC4CC(CC(C4)C2)C3)CC1,-8%,1%
SMILES,FMDV Renilla,FMDV FLuc
O=C(CSCc1coc(-c2ccc(Cl)cc2)n1)N1CCCCC1,20µM*,-13%
CNC(=O)c1cccc(OCc2coc(-c3cccc(F)c3)n2)c1,13µM*,-16%
Cc1ccc(F)cc1S(=O)(=O)N(Cc1cc(CN2CCOCC2)cs1)c1ccc(F)cc1,10%,8%
Cc1nc2ccccc2nc1SCC(=O)N(C)C(C)c1ccc(F)cc1 (stereo unspecified),35µM*,28µM*
COc1cc(CNC(=O)c2ccc3cn[nH]c3c2)cc(OC)c1OC,11%,23%
O=C(Cc1csc(-c2ccccc2)n1)Nc1ccnn1Cc1cccc(Cl)c1,110%,?
COc1ccc(Cc2nc(C)c(-c3ccccc3)s2)cc1OC,10µM*,?
O=C(Nc1cccc2cccnc12)c1ccc(F)cc1,-11%,90%
Cn1c(=O)c2c(nc(N(CCO)CCO)n2Cc2ccccc2)n(C)c1=O,1%,2%
CCOc1ccc(-c2cc(C(=O)O)c3ccccc3n2)cc1OCC,20µM*,-10%
CC1Cc2cc(S(N)(=O)=O)ccc2N1CC(=O)Nc1cccc(Cl)c1Cl (stereo unspecified),32%,3%
C[C@@H](O[C@H]1OCCN(Cc2n[nH]c(=O)[nH]2)[C@H]1c1ccc(F)cc1)c1cc(C(F)(F)F)cc(C(F)(F)F)c1,32µM*,?
COc1ccccc1/C=C/C(=O)c1ccc(C)cc1OC,31%,0%
Cc1sc(NC(=O)c2ccco2)nc1-c1ccc2c(c1)N(C)C(=O)CO2,-1%,4%
Cc1cccc(-n2nnnc2S(C)(=O)=O)c1,?,28µM*
CCOC(=O)C1CCCN(C(=O)c2cc3c(Cl)nc4ccccc4c3s2)C1 (stereo unspecified),-17%,6.3µM*
CN(C)C(Cc1ccccc1)C(=O)c1cc2ccccc2o1 (stereo unspecified),90%,0%
O=C(C1CCC(CNS(=O)(=O)c2ccc(Br)s2)CC1)N1CCN(c2ccccc2Cl)CC1 (stereo unspecified),-1%,-6%
c1ccc2c(c1)OCC(CSc1nnnn1C1CCCC1)O2 (stereo unspecified),28%,169%
Cn1c(=O)c2c(nc(NCCO)n2Cc2ccc(F)cc2)n(C)c1=O,7.9µM*,10µM*
CSc1ccc(NC(=O)c2ccc3c(c2)NC(=O)CCS3)cc1,10µM*,?
Cc1ccc(NC(=S)NCc2ccccc2)c(Br)c1,1%[1.06 µM],198%
CCCSc1ncc(Cl)c(C(=O)N(Cc2ccc(Cl)cc2)Cc2ccco2)n1,0%,-1%
Cc1cc(N2CCCC2)nc(Nc2ccc(NC(=O)c3c(F)cccc3F)cc2)n1,5%,24%
